Source: PubChem (several laboratories)
An excerpt weighted towards active compounds, which were near 2.1% of everything screened.
BaF3 tox: counter-screen for JAK2V617F inhibitors: parental Ba/F3 viability inhibitors; CellTiter-Glo ATP luminescence; inhibition, % at 5.6 µM; 220,000 tested, 1.1% active; AID 1486;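 active means inhibition above a per-campaign cutoff, the mean inhibition of all tested compounds plus 3 SD, cut at about 27% in these data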
Ba/F3 V617F tox: loss of viability in JAK2V617F-driven Ba/F3 cells; 220,000 tested, 1.1% active; inhibition, % at 5.6 µM; Ba/F3 EpoR-JAK2V617F viability, ATP luminescence;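 active means inhibition above the campaign mean plus 3 SD over all tested compounds, cut at about 24% in these data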;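 further: cytokine-independent growth of Ba/F3 cells driven by EpoR plus mutant JAK2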
aSyn 5UTR inh: MLPCN primary screen, SNCA 5' untranslated region. alpha-synuclein 5'UTR reporter, inhibitor activity. inhibition, % (tested at 7.5 µM). 300,000 tested, 0.82% active. AID 1813; in the data active means inhibition above about 60%; inconclusive means no clear call, values can overlap the other calls;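 further: H4 neuroglioblastoma cells stably carrying SNCA 5'UTR luciferase fusion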
KLF5 inh: inhibitors of KLF5 expression; DLD-1 KLF5 promoter-luciferase reporter, luminescence; inhibition, % at 5 µM; 290,000 tested, 0.23% active; AID 1700;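 active means inhibition above a per-plate limit of that plate's mean compound inhibition plus 3 SD, cut at about 60% in these data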;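 further: higher means less KLF5 promoter-driven luciferase light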
APP transl inh: APP translation inhibition | SH-SY5Y APP 5'UTR-luciferase reporter, luminescence | 190,000 tested, 0.82% active | inhibition, % at 2 µM | AID 1285;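 active means inhibition above a set limit, derived from the sample mean plus 3 SD, cut at about 45% in these data; inconclusive means one replicate passes the limit while the other fails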
IEC-6 cytotox: kills IEC-6 intestinal cells in KLF5 counter-screen | AID 1825 | inhibition, % at 5 µM | 290,000 tested, 0.78% active | IEC-6 cytotoxicity, luminescence viability; in the data active means inhibition above about 22%
Numbers stand for hits; i = inactive; ? = inconclusive; nt = not tested or not shown.

SMILES	BaF3 tox	Ba/F3 V617F tox	aSyn 5UTR inh	KLF5 inh	APP transl inh	IEC-6 cytotox
O=C(C1=C[C@H](c2ccccc2)C[C@H](OCCCCO)O1)N1CCN(Cc2ccccc2)CC1	i	i	i	i	i	i
Cc1nn(-c2ccccc2Cl)c(Cl)c1/C=N/Nc1nc2ccccc2s1	i	i	68.6	i	i	i
CCOC(=O)c1ccc(N2C=C(C(=O)OC)C(c3cccc(O)c3)C(C(=O)OC)=C2)cc1	nt	nt	i	i	nt	i
Cc1ccc(OCC(=O)NCCNC(=O)c2ccccn2)cc1	nt	nt	i	i	nt	i
O=[N+]([O-])c1ccc(-n2cnc3ccccc32)c([N+](=O)[O-])c1	i	i	i	i	i	i
Cn1cccc1/C=N/NC(=O)c1cc(-c2cccs2)nc2ccccc12	i	i	i	i	47	i
CCN1CCN(c2cc(C)c3cc(NC(=O)c4cc(OC)cc(OC)c4)ccc3n2)CC1	i	i	i	i	nt	i
Clc1ccc(C[n+]2cc(-c3ccccc3)n3c2CCC3)cc1Cl	71	85	i	i	i	i
O=C(Cn1c2ccccc2c(=O)c2ccccc21)N/N=C/c1ccc(N2CCCC2)c([N+](=O)[O-])c1	i	i	111	i	i	i
COCCCN(C(=O)c1ccccc1F)c1nc(-c2ccc(OC)cc2)cs1	nt	nt	i	i	nt	i
COC(=O)[C@@H]1CCCN1C(=O)[C@@H](NC(=O)OC(C)(C)C)C(C)C	nt	nt	i	nt	nt	nt
CC1=Nc2cc(C(=O)O)ccc2Sc2ccc(Br)cc21	i	i	nt	i	i	i
CCCCNC(=O)c1sc(=S)n2c1[nH]c(=O)c1ccccc12	100.8	i	i	i	i	i
COc1ccc(-n2c(SC(C)C(=O)Nc3ncc(Cl)cc3Cl)nc3ccccc32)cc1 (configuration not stated)	62.0	68.5	76.6	i	i	66.5
CC1CCc2cc(F)ccc2N1C(=O)c1ccc2c(c1)OCO2 (configuration not stated)	35.9	32.3	i	i	i	i
C#CCOCCOCCOCCNc1nc(N2CCN(C(=O)Cn3cc(CCCN=C(N)N)nn3)CC2)nc(N2CCN(C(=O)[C@H]([C@@H](C)CC)n3cc(CCCN=C(N)N)nn3)CC2)n1	i	i	nt	i	i	i
CNc1ccccc1C(C)(C)c1cc(-c2cccc([N+](=O)[O-])c2)no1	i	i	i	i	i	i
COc1ccc(C(=O)O)cc1NC(=S)NC(=O)/C=C/c1ccc(C(C)C)cc1	nt	nt	i	i	nt	i
Cc1ccc(C(=O)Nc2cccc(NC(=O)c3cccs3)c2)c(C)c1	nt	nt	i	i	nt	i
CCN(C(=O)N1CCOCC1)c1ccccc1C	nt	nt	i	i	nt	i
CC[N+]1(CC)CC2=Cc3c(ccc4ccccc34)CC2C1 (configuration not stated)	61	70	i	i	i	i
CC1=Nc2cc(C(=O)NCCCOC(C)C)ccc2Sc2ccccc21	i	i	i	i	i	i
Cc1cc(C(=O)CSc2nc3ccccc3[nH]2)c(C)n1CC1CCCO1 (configuration not stated)	40.3	i	i	i	i	i
O=C(NC1CCCCC1)c1sc(=S)n2c1[nH]c(=O)c1ccccc12	i	i	i	i	i	i
Cc1cccc(N(CC(=O)NCCc2ccccc2)C(=O)CCC(=O)Nc2ccccn2)c1C	nt	nt	i	i	nt	i
SMILES	BaF3 tox	Ba/F3 V617F tox	aSyn 5UTR inh	KLF5 inh	APP transl inh	IEC-6 cytotox
CCSc1ccc2cc(OC)ccc2[n+]1CC	88	82	i	i	i	i
COCC(C)n1c(SCc2cc(=O)n3cc(C)ccc3n2)nc2ccccc2c1=O (configuration not stated)	i	i	64	i	i	i
COc1ccc(OC)c(Nc2cc(C)nc3ccc(C)cc23)c1	nt	nt	63	nt	nt	nt
Oc1c(CN2CCCCC2)cc(Br)c2cccnc12	27	44	112	i	67	i
COc1ccc(-c2csc(NC(=S)NC(=O)/C=C/c3ccco3)n2)cc1OC	i	i	62.9	i	74.8	i
CCOC(=O)Cn1c(=O)c(-c2cc(Br)ccc2N)nc2ccccc21	88	47	i	i	nt	i
COc1cccc2c1C(=O)c1c(O)c3c(c(O)c1C2=O)C[C@@](O)(C(C)=O)C[C@@H]3O[C@H]1C[C@H](N)[C@H](O)[C@H](C)O1	101	102	nt	i	96	91
COc1nc(-c2ccccc2)cc(-c2ccc3c(c2)OCO3)c1C#N	i	i	64	i	nt	i
Cc1nn(Cc2c(Cl)cccc2Cl)c(C)c1NC(=O)c1cn(-c2ccccc2)nc1-c1ccccc1	i	i	122.3	i	i	i
COc1ccccc1NC(=O)C(C)OC(=O)c1cccc(-n2cnnn2)c1 (configuration not stated)	nt	nt	i	nt	nt	nt
C=C(C)CNC(=S)N/N=C/c1c(F)cccc1F	i	i	i	i	i	i
CN(Cc1cn(C)nc1-c1ccccc1F)CC1CCCCO1 (configuration not stated)	i	i	i	i	i	i
COc1ccc(S(=O)(=O)Nc2ccc(Oc3ncccn3)c(Cl)c2)cc1	i	i	i	i	46	i
C/C(=N\S(=O)(=O)c1ccc(C)cc1)N1CCCCC1	80	i	i	i	i	i
COc1ccc(CNc2cccc3[nH]c(C(F)(F)F)nc23)cc1OC	nt	nt	i	i	nt	i
Cc1cc(NC(=O)c2cncc(Br)c2)ccc1NC(=O)c1cc2ccccc2o1	nt	nt	78	i	nt	i
Cn1cc([N+](=O)[O-])c(C(=O)Nc2cc(Oc3cccnc3)cc([N+](=O)[O-])c2)n1	50.7	65.8	i	i	96.5	24.0
Cc1ccc(S(=O)(=O)N2CCN(C(=O)COC(=O)CCOc3ccc(C(C)(C)C)cc3)CC2)cc1	nt	nt	i	nt	nt	nt
Cc1ccc(S(=O)(=O)c2nnn3c2nc(NC2CCN(Cc4ccccc4)CC2)c2ccccc23)cc1C	nt	nt	i	i	nt	i
CCCCCCCCCCCCCCCCn1cc[n+](CC(C)=O)c1	74.7	67.9	nt	i	i	i
O=C1CCc2cc(S(=O)(=O)Nc3cccc(F)c3)cc3c2N1CC3	nt	nt	i	nt	nt	nt
O=C(c1ccc2c(c1)OCO2)N1CCCC(c2ccccc2)C1 (configuration not stated)	33	i	i	i	i	i
C=C1CCc2c([nH]c3ccc(OCC(C)C)cc23)C1=O	nt	nt	i	i	nt	i
O=C(O)Cn1nnc(COc2ccccc2)n1	nt	nt	i	i	nt	i
COc1ccc(N2CCN(C(=O)CCc3nnc4ccc(N5CCCC5)nn34)CC2)cc1	nt	nt	i	i	nt	i
SMILES	BaF3 tox	Ba/F3 V617F tox	aSyn 5UTR inh	KLF5 inh	APP transl inh	IEC-6 cytotox
O=Cc1[nH]c2ccccc2c1N(C(=O)CCl)c1ccc([N+](=O)[O-])cc1	i	i	84	i	nt	i
O=S(=O)(c1ccc(F)cc1)N1CCC2(CC1)OCCN2S(=O)(=O)c1cccs1	nt	nt	i	nt	nt	nt
O=C(COc1ccccc1Cl)N1CCN(c2ccc(F)cc2)CC1	93	i	i	i	i	i
COc1ccc(N2CC(C(=O)N[C@@H](CC(C)C)C(=O)NC3CCCC3)CC2=O)cc1 (some centres not stated)	nt	nt	i	i	nt	i
O=C(Nc1ccc(CN2CCOCC2)cc1)c1cc2ccccn2n1	i	i	72	i	i	i
C=CCCC(=O)Nc1nc(C)c(-c2csc(Nc3cc(OC)ccc3OC)n2)s1	59	34	i	i	53	i
CC(=O)Nc1ccc(S(=O)(=O)N(Cc2ccccc2)C(C)C)cc1	49.9	32.0	i	i	i	i
